# Laboratory results from paper PMC10163288.
# Only a sample is shown. The hit rate among all sequences tested is not known here. Unmarked numbers belong to inactive results.
# B1: il10ra_site1_normal_mot_39ab2cb694c8b9c1dc7e65c0d672c93e_0001_000000036_0001_53_65_H_._HHH_b2_05692_af2_0001_0000600025_0000002_0 (protein)
# chain: SSSSDEEEEELRELVEEVERLIERNDREEALRVAAEALRLAFRARNPEVLQLLWELAKLLSSSSS
# B2: il10ra_site1_sap_13_mot_8756ee2cf497b5429c717dfc0c0bcfd6_0001_000000186_0001_1_13_H_._HHH_b2_05518_af2_0001_0000600027_0000001_0_0001 (protein)
# chain: SSSSDLEELARAAVRLIEQAIEWGDEERAKFALLALEMAAEETNDPELRELLEELEKLLRGSSSS
# B3: il10ra_site1_sap_25_mot_HHH_b1_08133_000000195_0001_1_19_H_._HHH_b1_03607_0001_0000200023_0000001_0_0001_af2pred_0001 (protein)
# chain: SSSSSEEVEELEEEARELIKRNDPEEVLKIIRRLARLAFRLNDPEISKIAIELAELLKKLDSSSS
# B4: il10ra_site1_normal_mot_HHH_b2_02337_000000026_0001_38_52_H_._HHH_b2_04211_af2_0001_0000300011_0000002_0 (protein)
# chain: SSSSDEEREEIEELIKEFEELLERGDREEAVRVVTEALQFALKLGDQELLKRIWELVKSLSSSSS
# B5: il10ra_site1_sap_17_mot_HHH_b1_06914_000000280_0001_1_18_H_._HHH_b2_08155_0001_0000100009_0000001_0_0001 (protein)
# chain: SSSSDEANERVWELLREALHIDDPEEAREVVEEAAEIAEERNNRVLLHNIRFLLRQLEKGSSSSS
# B6: il10ra_site1_sap_23_mot_HHH_b1_08616_000000009_0001_1_19_H_._HHH_b2_04715_af2_0001_0000100004_0000001_0_0001 (protein)
# chain: SSSSSDQEEQLIRALLWFAEWTSNPTARRLMLEQAERHARELGNEELREEVERVEKELEESSSSS
# B7: il10ra_site1_normal_mot_HHH_b1_05056_000000217_0001_1_20_H_._HHH_b2_03866_0001_0000200011_0000001_0 (protein)
# chain: SSSSSSEEREEVEELLEEAEHVDDLRELARILAEAVRFAYEGKDEEALQLVWEVVRRLFSSSSSS
# B8: il10ra_site1_sap_16_mot_HHH_b2_00943_af2_000000149_0001_1_17_H_._HHH_b1_06222_0001_0000300032_0000001_0_0001_af2pred_dldesign_0_af2pred (protein)
# chain: SSSSSPENEELVRLIREVAELLYDGKPEEAREKLKEAEELTEKLGDEIFKRNIELLRKELESSSS
# B9: il10ra_site1_sap_16_mot_HHH_b1_06789_af2_000000041_0001_1_20_H_._HHH_b1_04240_af2_0001_0000500015_0000001_0_0001 (protein)
# chain: SSSSSDEEYEEEVERLLEEAEKIPDPREAAEVLLKALRVALRGNDPELLHLVWEVLEEISSSSSS
# B10: il10ra_site1_normal_mot_HHH_b1_06057_000000129_0001_22_38_H_._HHH_b2_05766_0001_0000200026_0000001_0 (protein)
# chain: SSSSDRTARWSVEFALRVAEELAKRDPERARELLEHLAELLKEARDEELLEEVERLLEEIGSSSS
# B11: il10ra_site1_normal_mot_HHH_b2_08287_af2_000000247_0001_1_16_H_._HHH_b2_07820_0001_0000300057_0000001_0_af2pred_0001 (protein)
# chain: SSSSDEEEEEVKELLEEAKRIDDPRERTRVLVEAYALAFELNNPELEELVKEVAIELLERSSSSS
# B12: il10ra_site1_sap_19_mot_HHH_b1_04514_000000156_0001_1_18_H_._HHH_b1_01679_0001_0000100001_0000001_0_0001_af2pred_0001 (protein)
# chain: SSSSSSEAEKEVAKILIEVLRLNDEEAAERISHLLIRLIVEGDERLIEEIRELFEEVEENSSSSS
# B13: il10ra_site1_normal_mot_HHH_b1_05672_af2_000000246_0001_1_19_H_._ems_3hC_444_af2_0001_0000400050_0000001_0 (protein)
# chain: SSDLREEFSRVLIRAVRAAARHDEEKAEELVRRAEEIAEELGDEELERYVEIVKNFVESATRSSS
# B14: il10ra_site1_sap_24_mot_HHH_b2_00622_af2_000000153_0001_40_57_H_._1ad9cd31332199d645683f25bccb3f2f_0001_af2_0001_0000400010_0000001_0_0001 (protein)
# chain: SSSSSDEEAEEQVEELLEEAKRIEDREEVLRLLIEANRIAFRAGNDELQREIWRVAQELSSSSSS
# B15: il10ra_site1_sap_19_mot_HHH_b1_01585_000000217_0001_1_18_H_._HHH_b1_05870_af2_0001_0000200018_0000002_0_0001 (protein)
# chain: SSSSSRAEKVREILEEVVELQRQGDKEEAERLLEELLEELEELGDVNSLVNVEYLLRAVRKSSSS
# B16: il10ra_site1_normal_mot_HHH_b1_01827_000000263_0001_1_19_H_._HHH_b2_07433_0001_0000500029_0000001_0_af2pred_0001 (protein)
# chain: SSSSSTEEVERVIKLIRRALEIEDEEERRRLLEEAVELAEEGGNLVLLISARFALEDVEQSSSSS
# B17: il10ra_site1_sap_10_mot_HHH_b1_05704_af2_000000048_0001_1_18_H_._HHH_b2_04382_0001_0000100002_0000001_0_0001_af2pred_0001 (protein)
# chain: SSSSSEEEERVELALRFVKFLLKAGDPEAARFFVEWALEKAKELGNEELEEEAEELLREARSSSS
# B18: il10ra_site1_sap_18_mot_HHH_b2_04327_000000030_0001_41_55_H_._HHH_b2_03484_af2_0001_0000400008_0000001_0_0001_af2pred_0001 (protein)
# chain: SSSSSSSEEEELMQLAAEISRHASPEEIRRLFELLVRLYHEGDPELKEELRELIEEIKSSSSSSS
# B19: il10ra_site1_normal_mot_HHH_b2_07144_000000289_0001_1_18_H_._HHH_b1_03935_0001_0000100008_0000001_1 (protein)
# chain: SSSSSEEAEELYELSREVAHLHREGDEEEAKRLLEEAIELAEELGNFNILFALELLLRQLSSSSS
# B20: il10ra_site1_sap_20_mot_HHH_b2_00093_af2_000000025_0001_40_54_H_._HHH_b2_05679_0001_0000100006_0000001_0_0001_af2pred_0001 (protein)
# chain: SSSSSIHERDVELALLAARLLAERGDPEAVREALELARRQAESTNNEELEELVEEVERELSSSSS
# B21: il10ra_site1_normal_mot_8756ee2cf497b5429c717dfc0c0bcfd6_0001_000000186_0001_1_13_H_._HHH_b1_06578_af2_0001_0000300032_0000001_1_af2pred_0001 (protein)
# chain: SSSSSIAEEVFRLLREAAELYHEGDKEKAEEILKEAEELAEEANDEIAKVIIEFLKRAIENSSSS
# B22: il10ra_site1_normal_mot_HHH_b1_00566_000000151_0001_22_39_H_._HHH_b1_00313_af2_0001_0000700014_0000001_0 (protein)
# chain: SSSSDEREEIAILVAEAIILAERRGDKEVAEELWQLLVEAYYHGDPELFREVEELAEKFLSSSSS
# B23: il10ra_site1_sap_26_mot_HHH_b2_06857_af2_000000179_0001_42_54_H_._HHH_b1_00069_af2_0001_0000100009_0000001_0_0001_af2pred_0001 (protein)
# chain: SSSSSEEREEIYRLIREALELLANGNPEEAEEVLEEAERLAKEANSPLFEFALEAARRKVKSSSS
# B24: il10ra_site1_normal_mot_HHH_b2_08186_000000021_0001_43_56_H_._HHH_b1_02914_0001_0000400023_0000001_0 (protein)
# chain: SSSSDREERIQELLEEAEELAKEGNPEEAARLLQEAIRLAFELGDEELLKEIWEVLRKVASSSSS
# Target: il10ra, Q13651
# Assay: yeast display titration
# il10ra, Q13651, sequence (Q13651 whole entry): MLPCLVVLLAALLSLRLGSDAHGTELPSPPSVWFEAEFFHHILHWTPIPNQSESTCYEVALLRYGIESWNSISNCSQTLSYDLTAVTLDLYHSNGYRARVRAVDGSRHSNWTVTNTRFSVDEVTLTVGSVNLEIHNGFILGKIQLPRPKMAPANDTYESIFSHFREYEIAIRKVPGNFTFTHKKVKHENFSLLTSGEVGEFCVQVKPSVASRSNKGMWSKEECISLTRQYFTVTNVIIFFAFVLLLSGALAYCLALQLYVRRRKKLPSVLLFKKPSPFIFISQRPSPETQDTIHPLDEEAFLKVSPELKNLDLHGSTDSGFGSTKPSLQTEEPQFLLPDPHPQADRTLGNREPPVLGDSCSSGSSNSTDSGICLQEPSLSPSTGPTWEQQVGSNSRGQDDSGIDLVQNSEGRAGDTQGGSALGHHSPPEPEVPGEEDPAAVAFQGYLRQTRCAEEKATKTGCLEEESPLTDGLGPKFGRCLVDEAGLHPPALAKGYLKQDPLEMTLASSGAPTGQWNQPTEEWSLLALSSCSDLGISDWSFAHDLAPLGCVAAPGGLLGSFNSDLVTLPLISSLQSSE
row,Binder,apparent Kd
1,B1,no binding seen
2,B2,no binding seen
3,B3,> 233 nM
4,B4,no binding seen
5,B5,no binding seen
6,B6,no binding seen
7,B7,no binding seen
8,B8,no binding seen
9,B9,no binding seen
10,B10,no binding seen
11,B11,no binding seen
12,B12,no binding seen
13,B13,no binding seen
14,B14,no binding seen
15,B15,no binding seen
16,B16,no binding seen
17,B17,no binding seen
18,B18,no binding seen
19,B19,no binding seen
20,B20,no binding seen
21,B21,no binding seen
22,B22,233 to 399 nM (active)
23,B23,no binding seen
24,B24,no binding seen
